Data published in PubChem BioAssay AID1159580 (chemical genetic matrix, 2015).
“And” between values parts separate entries of the source, which are not always exact repeats. Equal values may be shown once. The whole screen tested about 5,500 compounds, of which about 2,000 (36%) were called active. About 18% were inconclusive and are not listed. Cut-off read from the data, not from the text of the source: active = normalized growth mostly below about 0.91 (no sharp cut-off); inconclusive = no clear call, values can overlap the other calls; inactive = mostly above about 0.92. Some of the results follow.

Test: chemical genetic growth profiling, strain panel (AID 1159580);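 note: tested at 20 µM; growth read once vehicle control cultures reached saturation at 30 °C; 1 = growth at the plate median or of vehicle wells; lower values mean less growth of the strain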
Details: growth OD
[1] = S. cerevisiae deletion strains, locus YAL013W, strain DEP1, hits give low values
[2] = S. cerevisiae deletion strains, locus YBR229C, strain ROT2, hits give low values
[3] = S. cerevisiae deletion strains, locus YCL061C, strain MRC1, hits give low values
[4] = S. cerevisiae deletion strains, locus YDL101C, strain DUN1, hits give low values
[5] = S. cerevisiae deletion strains, locus YDR150W, strain NUM1, hits give low values
[6] = S. cerevisiae deletion strains, locus YEL061C, strain CIN8, hits give low values
[7] = S. cerevisiae deletion strains, locus YGR052W, strain FMP48, hits give low values
[8] = S. cerevisiae deletion strains, locus YGR078C, strain PAC10, hits give low values
[9] = S. cerevisiae deletion strains, locus YHR030C, strain SLT2, hits give low values
[10] = S. cerevisiae deletion strains, locus YHR079C, strain IRE1, hits give low values
[11] = S. cerevisiae deletion strains, locus YHR082C, strain KSP1, hits give low values
[12] = S. cerevisiae deletion strains, locus YHR087W, strain rtc3, hits give low values
[13] = S. cerevisiae deletion strains, locus YJL095W, strain BCK1, hits give low values
[14] = S. cerevisiae deletion strains, locus YJR043C, strain POL32, hits give low values
[15] = S. cerevisiae deletion strains, locus YJR066W, strain TOR1, hits give low values
[16] = S. cerevisiae deletion strains, locus YJR075W, strain HOC1, hits give low values
[17] = S. cerevisiae deletion strains, locus YKL190W, strain CNB1, hits give low values
[18] = S. cerevisiae deletion strains, locus YKL203C, strain TOR2, hits give low values
[19] = S. cerevisiae deletion strains, locus YLR039C, strain RIC1, hits give low values
[20] = S. cerevisiae deletion strains, locus YLR058C, strain SHM2 (second series), hits give low values
[21] = S. cerevisiae deletion strains, locus YLR085C, strain ARP6, hits give low values
[22] = S. cerevisiae deletion strains, locus YLR113W, strain HOG1, hits give low values
[23] = S. cerevisiae deletion strains, locus YLR262C, strain YPT6, hits give low values
[24] = S. cerevisiae deletion strains, locus YML094W, strain GIM5, hits give low values
[25] = S. cerevisiae deletion strains, locus YMR219W, strain ESC1, hits give low values
[26] = S. cerevisiae deletion strains, locus YMR263W, strain SAP30, hits give low values
[27] = S. cerevisiae deletion strains, locus YNL153C, strain GIM3, hits give low values
[28] = S. cerevisiae deletion strains, locus YNL183C, strain NPR1, hits give low values
[29] = S. cerevisiae deletion strains, locus YNL207W, strain RIO2, hits give low values
[30] = S. cerevisiae deletion strains, locus YNL298W, strain CLA4 (second series), hits give low values
[31] = S. cerevisiae deletion strains, locus YNL322C, strain KRE1, hits give low values
[32] = S. cerevisiae deletion strains, locus YNR030W, strain Alg12, hits give low values
[33] = S. cerevisiae deletion strains, locus YOR119C, strain RIO1, hits give low values
[34] = S. cerevisiae deletion strains, locus YOR231W, strain MKK1, hits give low values
[35] = S. cerevisiae deletion strains, locus YPL055C, strain LGE1, hits give low values
[36] = S. cerevisiae deletion strains, locus YPL241C, strain CIN2, hits give low values
[37] = S. cerevisiae deletion strains, locus YPL256C, strain CLN2, hits give low values
[38] = S. cerevisiae deletion strains, locus YPR135W, strain CTF4, hits give low values
[39] = S. cerevisiae strains, strain wild type, hits give low values

Measured: normalized growth

CSc1ccc(/C=C/[N+](=O)[O-])cc1
active: [1] 0.0558 | [2] 0.0536 | [3] 0.0551 | [4] 0.0652 | S. cerevisiae deletion strains, locus YDL134C, strain PPH21, hits give low values 0.0471 | [5] 0.582 | [6] 0.0542 | [7] 0.131 | [8] 0.0514 | [9] 0.0754 and 0.122 | [10] 0.176 | [11] 0.118 | [12] 0.0549 | [13] 0.126 | [14] 0.0504 | [15] 0.114 | [16] 0.0722 | S. cerevisiae deletion strains, locus YKL171W, strain NNK1, hits give low values 0.104 | [17] 0.0461 | [18] 0.107 | [19] 0.0613 | [20] 0.0502 | [21] 0.0653 | [22] 0.179 | [23] 0.0583 | [24] 0.0645 | [25] 0.0483 | [26] 0.0556 | [27] 0.0516 | [28] 0.138 | [29] 0.0972 | [30] 0.0614 | [31] 0.0528 | [32] 0.0591 | S. cerevisiae deletion strains, locus YOL006C, strain TOP1, hits give low values 0.068 | [33] 0.119 | [34] 0.133 | [35] 0.0721 | [36] 0.0816 | [37] 0.17 | [38] 0.202 | [39] 0.0455

O=[N+]([O-])/C=C/c1ccsc1
active: [1] 0.0965 | S. cerevisiae deletion strains, locus YAR019C, strain CDC15, hits give low values 0.0973 | S. cerevisiae deletion strains, locus YBL105C, strain PKC1, hits give low values 0.088 | S. cerevisiae deletion strains, locus YBR135W, strain CKS1, hits give low values 0.0811 | S. cerevisiae deletion strains, locus YBR136W, strain MEC1, hits give low values 0.0958 | S. cerevisiae deletion strains, locus YBR160W, strain CDC28, hits give low values 0.0863 | [2] 0.0538 | [3] 0.0534 | S. cerevisiae deletion strains, locus YDL017W, strain CDC7, hits give low values 0.0862 | S. cerevisiae deletion strains, locus YDL028C, strain MPS1, hits give low values 0.108 | [4] 0.0979 and 0.0659 | S. cerevisiae deletion strains, locus YDL108W, strain KIN28, hits give low values 0.1 | S. cerevisiae deletion strains, locus YDL132W, strain cdc53, hits give low values 0.0899 | S. cerevisiae deletion strains, locus YDL214C, strain PRR2, hits give low values 0.0917 | S. cerevisiae deletion strains, locus YDR052C, strain DBF4, hits give low values 0.0918 | S. cerevisiae deletion strains, locus YDR054C, strain cdc34, hits give low values 0.0966 | [5] 0.319 | S. cerevisiae deletion strains, locus YDR226W, strain ADK1, hits give low values 0.377 | S. cerevisiae deletion strains, locus YDR477W, strain SNF1, hits give low values 0.0976 | [6] 0.0749 | S. cerevisiae deletion strains, locus YER123W, strain YCK3, hits give low values 0.0988 | S. cerevisiae deletion strains, locus YER133W, strain GLC7, hits give low values 0.0944 | S. cerevisiae deletion strains, locus YFL009W, strain cdc4, hits give low values 0.09 | S. cerevisiae deletion strains, locus YFL029C, strain CAK1, hits give low values 0.0924 | S. cerevisiae deletion strains, locus YFR003C, strain YPI1, hits give low values 0.126 | S. cerevisiae deletion strains, locus YFR019W, strain FAB1, hits give low values 0.0932 | S. cerevisiae deletion strains, locus YFR028C, strain CDC14, hits give low values 0.0832 | S. cerevisiae deletion strains, locus YGR040W, strain KSS1, hits give low values 0.102 | [7] 0.105 | [8] 0.0512 | S. cerevisiae deletion strains, locus YGR092W, strain DBF2, hits give low values 0.101 | [9] 0.086 and 0.114 | [10] 0.115 | [11] 0.122 | [12] 0.0574 | S. cerevisiae deletion strains, locus YHR205W, strain SCH9, hits give low values 0.014 | S. cerevisiae deletion strains, locus YIL147C, strain SLN1, hits give low values 0.266 | [13] 0.104 | S. cerevisiae deletion strains, locus YJL128C, strain PBS2, hits give low values 0.0942 | S. cerevisiae deletion strains, locus YJL157C, strain FAR1, hits give low values 0.0861 | S. cerevisiae deletion strains, locus YJL187C, strain SWE1, hits give low values 0.0512 | S. cerevisiae deletion strains, locus YJR016C, strain ILV3, hits give low values 0.0858 | [14] 0.0674 | S. cerevisiae deletion strains, locus YJR066W, strain TOR1 (second series), hits give low values 0.0922 | [15] 0.121 | [16] 0.072 | S. cerevisiae deletion strains, locus YKL048C, strain ELM1, hits give low values 0.109 | S. cerevisiae deletion strains, locus YKL067W, strain YNK1, hits give low values 0.0882 | S. cerevisiae deletion strains, locus YKL101W, strain HSL1, hits give low values 0.0953 | [17] 0.0559 | S. cerevisiae deletion strains, locus YKL193C, strain SDS22, hits give low values 0.0818 | [18] 0.102 | [19] 0.0823 | [20] 0.0499 | [21] 0.0726 | [22] 0.133 | S. cerevisiae deletion strains, locus YLR133W, strain CKI1, hits give low values 0.107 | [23] 0.074 | S. cerevisiae deletion strains, locus YLR403W, strain SFP1, hits give low values 0.0115 | S. cerevisiae deletion strains, locus YML070W, strain DAK1, hits give low values 0.0892 | [24] 0.0766 | S. cerevisiae deletion strains, locus YMR001C, strain CDC5, hits give low values 0.0846 | S. cerevisiae deletion strains, locus YMR205C, strain PFK2 (second series), hits give low values 0.0874 | [25] 0.0511 | [26] 0.0973 | S. cerevisiae deletion strains, locus YMR277W, strain FCP1, hits give low values 0.0872 | S. cerevisiae deletion strains, locus YNL006W, strain LST8, hits give low values 0.0854 | S. cerevisiae deletion strains, locus YNL020C, strain ARK1, hits give low values 0.0962 | [27] 0.0541 | S. cerevisiae deletion strains, locus YNL161W, strain CBK1, hits give low values 0.0827 | [28] 0.113 | [29] 0.0963 | S. cerevisiae deletion strains, locus YNL222W, strain SSU72, hits give low values 0.0831 | [30] 0.0744 | S. cerevisiae deletion strains, locus YNL307C, strain MCK1 (second series), hits give low values 0.106 | [31] 0.238 | [32] 0.0788 | S. cerevisiae deletion strains, locus YOL078W, strain AVO1, hits give low values 0.0843 | S. cerevisiae deletion strains, locus YOL136C, strain PFK27, hits give low values 0.0965 | S. cerevisiae deletion strains, locus YOR061W, strain CKA2, hits give low values 0.0882 | [33] 0.112 | [34] 0.109 | S. cerevisiae deletion strains, locus YOR329C, strain SCD5, hits give low values 0.0876 | S. cerevisiae deletion strains, locus YPL031C, strain PHO85, hits give low values 0.0965 | [35] 0.254 | S. cerevisiae deletion strains, locus YPL153C, strain RAD53, hits give low values 0.0949 | S. cerevisiae deletion strains, locus YPL204W, strain HRR25, hits give low values 0.0984 | S. cerevisiae deletion strains, locus YPL209C, strain IPL1, hits give low values 0.0842 | [36] 0.106 | [37] 0.133 | S. cerevisiae deletion strains, locus YPR025C, strain CCL1, hits give low values 0.0831 | S. cerevisiae deletion strains, locus YPR106W, strain ISR1, hits give low values 0.0863 | S. cerevisiae deletion strains, locus YPR111W, strain DBF20, hits give low values 0.0864 | [38] 0.212 | S. cerevisiae deletion strains, strain NNK1, hits give low values 0.0961 | S. cerevisiae deletion strains, strain TSCII, hits give low values 0.0894 | [39] 0.0538
